High-throughput results as filed in PubChem BioAssay.
Hits are enriched below; roughly 3.2% of the tested compounds scored in any of these assays.
TcdB GH inh: blocks C. difficile toxin B glycohydrolase activity | TcdB glycohydrolase enzymatic assay, plate reader | P18177 | inhibition, % at 9.99 µM | AID 652162 | 350,000 compounds, 0.24% hits; in the data active means inhibition above about 10%
GDH-TPI inh: GDH-TPI coupled enzyme inhibition counter-screen; GDH-TPI coupled enzyme counterscreen, NADH absorbance; inhibition, % at 4.8 µM; 360,000 compounds, 1.2% hits; AID 588335; in the data active means inhibition above about 30%;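 further: 0% = DMSO wells and 100% = wells lacking the enzyme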
PrPC surface inh: reduces human prion protein on the cell surface | P04156 | cell surface PrPC, TR-FRET read-out | inhibition, % at 13.8 µM | 370,000 compounds, 0.43% hits; in the data active means inhibition above about 24%; further: 0% = median of the test wells and 100% = reference compound wells
Yp Topo-I inh: Y. pestis Topo-I inhibition via cleavage products | activity, % at 10 µM | AID 504884 | Y. pestis Topo-I cleavage product accumulation, plate reader | 360,000 compounds, 0.064% hits; in the data active means activity above about 50%, passing the limit was not always enough
Mtb FBA inh: inhibitors of M. tuberculosis fructose-bisphosphate aldolase. P9WQA3. purified M. tuberculosis FBA, fluorescence read-out. inhibition, % at 1 µM. 360,000 compounds, 2.3% hits. AID 588726; in the data active means inhibition above about 27%;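 further: 0% = vehicle and 100% = reference inhibitor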
Active calls of the source: *; · = not tested or not shown; + = active, no number.

SMILES	TcdB GH inh	GDH-TPI inh	PrPC surface inh	Yp Topo-I inh	Mtb FBA inh
COC(=O)C1=C(c2ccc(F)cc2OCc2ccccc2)C[C@@H]2CC[C@H]1N2C(=O)N1CCCC1	10*	3	1	13	1
COc1ccc(S(=O)(=O)Nc2ccc3c(c2)C(=O)N([C@@H](C)CO)C[C@H](C)[C@H](CN(C)C(=O)c2ccccc2)OCCCC[C@@H](C)O3)cc1	0	·	·	·	·
C[C@@H]1CN([C@H](C)CO)C(=O)c2cc(N(C)C)ccc2O[C@H]1CN(C)Cc1ccncc1	-3	·	·	·	·
COCCNC(=S)NCCCNc1nc2cc3c(cc2cc1C#N)OCO3	·	5	-12	9	180*
COC(=O)c1sc2ccccc2c1C(=O)OC	·	9	2	3	-1
Cc1ccc(S(=O)(=O)Nc2ccc3c(c2)C(=O)N([C@H](C)CO)C[C@H](C)[C@H](CN(C)C(=O)NC2CCCCC2)O3)cc1	1	·	·	·	·
O=C(Nc1ncc2c(n1)-c1ccccc1OC2)c1ccccc1Cl	·	20	-4	7	113*
OC[C@@H]1[C@H](c2ccc(C#CC3CC3)cc2)[C@H]2CN(CCC(F)(F)F)CCCCN12	0	·	·	·	·
COc1ccc2[nH]c(C(=O)Nc3ccc(F)cc3Br)cc2c1	0	32*	9	-3	6
CCCc1cc(=O)oc2c3c(cc(OCC(=O)N[C@@H](C)C(=O)O)c12)OC(C)(C)CC3	0	14	0	-3	+
CCc1ccc(NC(=O)NNC(=O)c2cc3ccccc3cc2O)cc1	2	13	3	3	4
Cc1ccc(CN2CC(=O)N3[C@@H](CO)[C@H](c4ccc(-c5ccccc5F)cc4)[C@@H]3C2)cc1	-1	·	·	·	·
Cc1c(C(=O)N2CCC3(CC2)OCCO3)sc2ncnc(N(C)c3ccccc3)c12	·	20	1	13	1
Nc1ccc(OC(=O)Nc2ccc(O)cc2)cc1	12*	0	-3	-3	0
COc1cc(/C=N/Nc2nc(N3CCCC3)nc(N3CCCC3)n2)ccc1O	·	35*	-6	3	5
CCOC(=O)C1CCCN(C(=O)c2ccc(OCC)cc2)C1 (stereo unspecified)	·	-6	7	-5	+
O=C(Nc1ccccc1F)N[C@H]1CC[C@H](CCNC(=O)C2CCCC2)O[C@@H]1CO	-1	·	·	·	·
C[C@@H]1CN([C@H](C)CO)S(=O)(=O)c2ccc(C#CC3CC3)cc2O[C@@H]1CN(C)C(=O)c1cnccn1	0	·	·	·	·
Cc1nc2sc(C#N)c(N)c2c2c1CCCC2	·	-1	-3	1	36*
COc1cc2c(cc1OC)C(c1cc3cc4c(cc3[nH]c1=O)OCO4)N(C(=O)C1CC1)CC2 (stereo unspecified)	1	38*	3	1	11
COc1cc(NC(=O)CCc2nnc3ccc(N4CCN(c5cccc(OC)c5)CC4)nn23)cc(OC)c1	1	13	-2	16	4
CCC(=O)Nc1ccc2c(c1)OC[C@@H](C)N(C(=O)NC(C)C)C[C@H](C)[C@H](OC)CN(C)C2=O	15*	·	·	·	·
COc1ccccc1C1NC(=O)NC(C)=C1C(=O)OC1CCCCC1 (stereo unspecified)	11*	-9	-8	4	1
C[C@@H]1CN([C@H](C)CO)C(=O)Cc2cc(NC(=O)NC3CCCCC3)ccc2O[C@H]1CN(C)Cc1ccccc1	0	·	·	·	·
CCCN1C[C@H](C)[C@H](OC)CN(C)C(=O)c2ccc(NC(=O)C3CCOCC3)cc2OC[C@H]1C	0	·	·	·	·
SMILES	TcdB GH inh	GDH-TPI inh	PrPC surface inh	Yp Topo-I inh	Mtb FBA inh
CCN(/N=C/C=C/c1ccccc1)c1cc(=O)n(C)c(=O)[nH]1	1	70*	-1	8	-2
C[C@H]1CN([C@@H](C)CO)C(=O)c2cccc(N(C)C)c2O[C@H]1CN(C)C(=O)Nc1ccc2c(c1)OCO2	-1	·	·	·	·
O=C(NCCc1cccc(Cl)c1)c1ccc(Cl)c([N+](=O)[O-])c1	11*	0	-31	-1	-1
CCN(CCCNC(=O)c1c(C)cc(=O)oc1C)c1ccccc1	·	36*	-2	13	1
O=S(=O)(c1ccccc1)c1nc(-c2ccco2)oc1NCCCN1CCOCC1	·	4	-3	1	1
Cc1ccc2nc(-c3ccc(-c4ccccn4)s3)cn2c1	0	21	3	10	+
C(=N\Nc1nc2ccccc2s1)/c1cccs1	·	42*	-7	-13	0
COC(=O)N(C)C[C@@H]1OCc2ccccc2-c2c(n(C)c3ccccc23)C(=O)N([C@H](C)CO)C[C@H]1C	1	·	·	·	·
COCC(=O)N(C)C[C@H]1Oc2ncc(C#Cc3ccccc3)cc2C(=O)N([C@@H](C)CO)C[C@@H]1C	2	·	·	·	·
COc1cc(/C=N/NC(=O)c2ccc3c(c2)OCCO3)cc(Br)c1O	-1	36*	1	-7	0
CCOc1cc2[nH]c(=S)n(C3CC3)c(=O)c2cc1OCC	2	16	-7	3	5
COc1cc(C(C)=O)ccc1OC(=O)c1cc2cccc(OC)c2oc1=O	1	57*	-1	6	-2
N#Cc1ccc(-c2nc3ccc(Cl)cn3c2Cc2cccc(Cl)c2)cc1	-1	·	2	·	16
O=C(NC(=S)Nc1ccc(O)cc1)c1cncc(Br)c1	15*	4	-10	0	2
Cc1cc(NS(=O)(=O)c2ccc(NC(=O)c3cnc4sccn4c3=O)cc2)nc(C)n1	0	20	-4	0	2
O=c1c(Br)ccc(Br)cc1Br	1	13	88*	3	-3
CCOc1ccc(NC(=O)C(=O)NCc2ccncc2)cc1	0	3	8	-3	-3
CCCC(=O)Nc1nnc(/C=C/c2ccc(OC)cc2)s1	-1	22	-3	-6	11
COc1ccccc1NC=C1C(=O)OC(C)(C)OC1=O	·	47*	4	8	-2
C[C@@H]1CN([C@H](C)CO)C(=O)c2cc(NC(=O)C3CCCCC3)ccc2O[C@H]1CN(C)C(=O)Nc1ccc(F)cc1	1	·	·	·	·
CCOC(=O)c1sc2nc(C)nc(NCc3ccc(Cl)cc3)c2c1C	1	7	1	14	18
COc1cc(/C=N/N2C(=O)C3C4C=CC(CC4)C3C2=O)ccc1O (stereo unspecified)	18*	23	6	3	-3
Cn1cncc1C#Cc1ccc2c(=O)c3ccccc3oc2c1	0	41*	-3	9	3
O=C(O)C[C@H]1CC[C@H](NC(=O)Nc2cc(F)ccc2F)[C@H](CO)O1	-1	·	·	·	·
COc1ccc(Cc2c(-c3ccc(F)cc3)nc3ccc(C)cn23)c(C)c1	1	·	-2	·	·
COc1ccc(-c2cc(C(F)(F)F)nc(S(C)(=O)=O)n2)cc1	·	39*	14	10	7
